Consider 16 molecules from PubChem BioAssay (EPA / NIEHS).

Records with an inconclusive call do not appear. Active and inactive are the calls of the source. The calls were made as follows: active = hit-call score of the fitted dose curve at least 0.9, where 1 is the maximum; inconclusive = response in the unintended direction; inactive = score below 0.9.

The nature of this test: CCTE_Harrill_HTTr_CellCount_MCF7: CCTE's Cell Proliferation Assessment for the High-Throughput Transcriptomics (HTTr) Platform, Harrill Lab (AID 2284012).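 Also: cells exposed to compound for six hours; intended direction is loss of nuclei count meaning fewer cells.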 The procedure, abridged:
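Chemicals in eight-point dilution series are added to MCF-7 cells for six hours, nuclei are stained with Hoechst and imaged, and per-well nuclei counts are fitted in both directions relative to DMSO controls.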
Consider `COC(=O)c1ccc(O)cc1`, for which the result was inactive. In the case of `Cc1nc(C)nc(N2C[C@@H](C)N(c3ccnc([C@@H](C)O)n3)[C@@H](C)C2)n1` it was “inactive”. Next, `OC[C@@H](O)[C@@H](O)[C@H](O)[C@H](O)CO`: “inactive”; `Oc1ccc2ccccc2c1N=Nc1ccccc1`: “inactive”; `O=C(N[C@@H](Cc1ccccc1)[C@@H](O)C(=O)N1C[C@@H](O)[C@@H](O)C1)c1cc2cc(Cl)ccc2[nH]1`: “inactive”. Next, `CCCCCCCCCCCC(=O)OC`: “inactive”. Turning to `CCCCCCCCCCC`, the outcome was inactive. In the case of `CCc1c(C(=O)NN2CCCCC2)nn(-c2ccc(Cl)cc2Cl)c1-c1ccc(Br)cc1` it was “inactive”; in that of `O=C(O)Cc1ccccc1Nc1c(Cl)cccc1Cl`, “inactive”. Next, `Cc1nc(-c2ccc3c(c2)CCN(CCC2CCC(NC(=O)/C=C/c4ccc(F)cc4)CC2)CC3)no1` (stereo unspecified): “inactive”.

Regarding `Cc1c(C(=O)O)c(O)cc2c1C(=O)c1c(O)c([C@@H]3O[C@H](CO)[C@@H](O)[C@H](O)[C@H]3O)c(O)c(O)c1C2=O`, the molecule was classed as inactive. Next, `NC(=O)Cn1c(=O)cc(CCN2CCN(c3nccc4sccc34)CC2)c2ccc(F)cc21`: “inactive”. Next, `O=[N+]([O-])C(CO)(CO)CO`: “inactive”. Next, `Oc1ccc2c(c1)OC[C@@H](N1CCC(O)(c3ccc(F)cc3)CC1)[C@H]2O`: “inactive”; `CCCCCCCCCCCCCO`: “inactive”. On to `CCCCc1ccc2c(n1)[C@@H](c1ccc(OC)cc1C[C@H](C)C(=O)O)[C@H](C(=O)O)[C@H]2c1ccc2c(c1)OCO2`, for which the result was inactive.
